Screening results as filed in PubChem.
In the library only some 12% were active in any assay of this set; here they are far more common.
JMJD2A Tudor inh: blocks the human JMJD2A Tudor domain. 390,000 tested, 4.4% active. AID 504339. AlphaScreen JMJD2A-Tudor / H3K4me3 peptide binding. O75164. Potency, µM (highest dose often 114 µM), most hits filed as inhibitors; further: nearly all actives have a fitted effect of over 50% in size
BAZ2B block: inhibitors of human BAZ2B bromodomain | Q9UIF8 | AlphaScreen BAZ2B-H3K14Ac peptide displacement | Potency, µM (highest dose often 114 µM), actives largely listed as inhibitors | 360,000 tested, 4.4% active | AID 504333; further: nearly all actives have a fitted effect of over 60% in size
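Multi-concentration screen (max 110 uM) measuring displacement of acetylated histone H3 peptide from BAZ2B by AlphaScreen, using 50 nM protein, 50 nM peptide and 10 ug/mL streptavidin donor plus Ni-chelate acceptor beads.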
Sfp inh: inhibitors of Bacillus subtilis Sfp phosphopantetheinyl transferase. Biochemical Sfp PPTase activity, qHTS. Potency, µM, hits mostly inhibitors. Q9F4F7. 310,000 tested, 3.5% active;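 further: the enzyme is Sfp with the accession as filed and its product quenches rhodamine fluorescence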
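Step 1, compound plus 15 nM Sfp-PPTase, 15 min, room temperature. Step 2, add rhodamine-CoA (5 uM) and BHQ-2-YbbR (12.5 uM). Step 3, read 525/598 nm fluorescence at 0 and 30 min.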
G9a block: G9a (human) methyltransferase inhibition; Potency, µM (titrated, usually from 102 µM), actives largely listed as inhibitors; G9a H3K9 monomethylation, AlphaScreen, 2 h; 350,000 tested, 8.8% active; Q96KQ7; further: nearly all actives have a fitted effect of over 75% in size
Target sequence (Q96KQ7 913-1193 limits assumed): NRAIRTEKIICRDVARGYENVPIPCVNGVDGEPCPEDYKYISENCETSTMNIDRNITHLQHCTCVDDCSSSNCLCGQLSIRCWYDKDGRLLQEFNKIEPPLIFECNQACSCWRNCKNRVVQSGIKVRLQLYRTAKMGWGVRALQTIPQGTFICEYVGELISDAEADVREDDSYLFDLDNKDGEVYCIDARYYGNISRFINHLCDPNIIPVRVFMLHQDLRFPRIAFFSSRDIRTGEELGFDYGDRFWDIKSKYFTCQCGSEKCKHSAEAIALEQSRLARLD
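Quantitative HTS format: methyltransferase activity on a biotin-tagged H3K9 peptide is measured by AlphaScreen, using a rabbit anti-monomethyl-H3K9 antibody with streptavidin donor and anti-IgG acceptor beads. Final levels are 20 nM enzyme, 500 nM peptide, 20 uM SAM; 2 h RT.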
HP1b binding inh: blocks HP1-beta chromodomain binding to methylated histone tails. P83916. AlphaScreen HP1-beta / biotin-H3K9me3 peptide binding. 390,000 tested, 0.56% active. Potency, µM (top dose mostly 114 µM), most hits filed as inhibitors; further: nearly all actives have a fitted effect of over 70% in size
Target sequence (P83916 whole entry, looked up): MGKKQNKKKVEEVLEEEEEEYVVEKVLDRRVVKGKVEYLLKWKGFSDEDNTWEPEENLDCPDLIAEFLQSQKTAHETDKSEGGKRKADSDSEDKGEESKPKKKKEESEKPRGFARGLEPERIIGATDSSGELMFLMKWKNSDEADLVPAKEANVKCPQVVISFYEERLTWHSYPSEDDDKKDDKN
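HP1-beta protein (50 nM final) preincubated 30 min at room temperature with biotinylated H3(1-18)K9me3 peptide (50 nM) in PBS pH 7.4, 0.01% Tween-20, then compound added for 30 min. AlphaScreen streptavidin donor/nickel chelate acceptor beads (10 ug/mL final), 30 min dark, luminescence read.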
Each line names hits and unclear results; the compound was inactive in the other large screens. The call rests on the fitted dose curve; in most records, active means well fitted curve in the direction sought with a large enough effect; inconclusive means small, poorly fitted or top-dose-only effect, or another doubt; inactive means no such curve, though single readings can be large; an effect the other way counts as inactive or inconclusive.

COC(=O)c1ccc(C(=O)Nc2ccc(N)cc2N)cc1	BAZ2B block inconclusive, G9a block 45µM
Cc1cc(C)cc(-n2c3nc4ccccc4nc3c3c(=O)n(Cc4ccco4)cnc32)c1	BAZ2B block 50.1µM, Sfp inh 7.08µM, G9a block inconclusive
Cc1cccc(NC(=O)NCc2ccc3c(c2)cc(C)n3C)c1	JMJD2A Tudor inh inconclusive, BAZ2B block inconclusive, Sfp inh 50µM, G9a block inconclusive
COc1ccc(C2CC(=O)N3CN(C4CCCCC4)CSC3=C2C#N)cc1 (centres undefined)	JMJD2A Tudor inh 7.08µM, G9a block 1.78µM, HP1b binding inh inconclusive (no result: BAZ2B block, Sfp inh)
Cn1c2ccccc2c(=O)c2cc(C#CC3=CCCCC3)ccc21	none (no result: Sfp inh)
COc1cc(C(=O)NCc2cccc(Cl)c2)ccc1OCC(=O)N1CCOCC1	G9a block inconclusive (no result: Sfp inh)
CC(=O)c1c(C)nc(-c2ccc3c(c2)OCO3)n1O	G9a block 56µM
COc1ccccc1N1CCN(C/C(C)=C/c2ccccc2)CC1	BAZ2B block 56µM
CCOc1cccc(OCCCNCCCOC)c1	JMJD2A Tudor inh 2.82µM, BAZ2B block 39.8µM, G9a block inconclusive, HP1b binding inh inconclusive
C[C@H](O)[C@@H]1C(=O)N2CCc3ccc(-c4ccccc4)cc3[C@@H]2C[C@@H]1N(C)C(=O)NC1CCCCC1	none (no result: BAZ2B block, Sfp inh, G9a block)
Cc1occc1C(=O)Nc1ccccc1NC(=O)c1ccoc1C	JMJD2A Tudor inh 89.1µM (no result: BAZ2B block, Sfp inh, G9a block)
O=S(=O)(Nc1cc(Sc2cccc3cccnc23)c(O)c2ccccc12)c1ccccc1	BAZ2B block inconclusive, Sfp inh 10µM, G9a block 1.6µM (no result: JMJD2A Tudor inh, HP1b binding inh)
COc1ccccc1CNC(=O)COc1ccc(S(=O)(=O)N2CCOCC2)cc1C	none
C#CCNC(=O)C1=C[C@H](c2ccc3c(c2)OCO3)C[C@H](OCCCCO)O1	none (no result: BAZ2B block, Sfp inh, G9a block)
O=C1C(=O)N(Cc2ccccc2)C(c2cccc(O)c2)/C1=C(\O)c1ccc2c(c1)OCCO2 (centres undefined)	BAZ2B block 56µM, G9a block 45µM
CCOC(=O)Cc1csc(NC(=O)CCCc2ccccc2)n1	Sfp inh inconclusive, G9a block 50µM
O=C(Cc1ccon1)c1ccc(O)cc1O	none
Cc1sc2nc(CSC(C)C(=O)N(C)CC(=O)Nc3ccccc3C(F)(F)F)[nH]c(=O)c2c1C (centres undefined)	G9a block inconclusive (no result: Sfp inh)
Cn1c(-c2cnn(-c3ccccc3)c2N)n[nH]c1=S	JMJD2A Tudor inh inconclusive, Sfp inh inconclusive, G9a block 28.2µM
COC(=O)C1C(=O)C(C(=O)c2ccccc2)C(=O)CC1(C)C (centres undefined)	BAZ2B block inconclusive
O=C(COC(=O)c1ccc(Cl)cc1[N+](=O)[O-])NCc1ccco1	none (no result: BAZ2B block, Sfp inh, G9a block)
CC1CCC/C(=N\NC(=O)Nc2ccccc2)C1 (centres undefined)	G9a block 40µM
Cc1nc(-c2ccc(C)c(S(=O)(=O)N3CCC(C(=O)Nc4ccc(Cl)cc4)CC3)c2)no1	none (no result: Sfp inh)
CN(C)c1ccc(CN2CCC(C(N)=O)CC2)cc1	JMJD2A Tudor inh 22µM, BAZ2B block 22µM, G9a block 14µM
O=C(CN1CCCCC1)Nc1ccccc1	none
COCCN1CCn2c(nc3cc(Nc4nnc(C)c5ccccc45)ccc32)C1	JMJD2A Tudor inh 89.1µM, BAZ2B block inconclusive, G9a block inconclusive
O=C(c1ccccc1Oc1ccc(C(F)(F)F)cc1[N+](=O)[O-])N1CCOCC1	none
c1ccc2ncccc2c1	none (no result: BAZ2B block, Sfp inh, G9a block)
CCc1cccc(OCCCCN(CC)CC)c1	JMJD2A Tudor inh 3.55µM, BAZ2B block inconclusive
CC(C)CNC(=S)N(CCCO)Cc1cc2cc3c(cc2[nH]c1=O)OCO3	G9a block 39.8µM
O=C1C2=C(Nc3ccccc3SC2c2ccco2)c2ccccc21 (centres undefined)	JMJD2A Tudor inh 35µM, BAZ2B block 35µM, Sfp inh inconclusive, G9a block inconclusive, HP1b binding inh 22µM
COc1ccc(CC(=O)Nc2cc(S(=O)(=O)N3CCOCC3)ccc2N2CCCC2)cc1OC	none (no result: BAZ2B block, Sfp inh, G9a block)
Cc1ccccc1OCc1nnc(SCc2cc(=O)[nH]c3ccccc23)n1-c1ccccc1	Sfp inh 56µM
CC1Cc2cc(C(=O)O)ccc2O1 (centres undefined)	none (no result: BAZ2B block)
O=C1NCCC/C1=N\Nc1ccc(Br)cc1	JMJD2A Tudor inh inconclusive, G9a block 50µM
CCC(C)NS(=O)(=O)c1ccc(NC(=O)CCC2CCCCC2)cc1 (centres undefined)	none
CCN=C1S/C(=C\c2ccc(-c3cccc(C(=O)O)c3)o2)C(=O)N1CC	JMJD2A Tudor inh inconclusive, BAZ2B block inconclusive, Sfp inh 20µM, G9a block 40µM
